According to PubChem BioAssay AID1159580 (chemical genetic matrix, 2015):
The campaign covered roughly 5,500 compounds. About 2,000 (36%) were called active. Not shown: some 18% with an inconclusive outcome. No stated cut-off is given here; in the data, active means normalized growth mostly below about 0.91 (no sharp cut-off); inconclusive means no clear call, values can overlap the other calls; inactive means mostly above about 0.92. This is one part of the list.

Experiment: chemical genetic growth profiling, strain panel (AID 1159580);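 further: tested at 20 µM; growth read once vehicle control cultures reached saturation at 30 °C; 1 = growth at the plate median or of vehicle wells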
Settings: growth OD
[1] = S. cerevisiae deletion strains, locus YJR075W, strain HOC1, stronger effect = lower value
[2] = S. cerevisiae deletion strains, locus YMR307W, strain GAS1, stronger effect = lower value
[3] = S. cerevisiae deletion strains, locus YNL322C, strain KRE1, stronger effect = lower value
[4] = S. cerevisiae deletion strains, locus YPL055C, strain LGE1, stronger effect = lower value
[5] = S. cerevisiae deletion strains, locus YPL241C, strain CIN2, stronger effect = lower value
[6] = S. cerevisiae deletion strains, locus YAL013W, strain DEP1, stronger effect = lower value
[7] = S. cerevisiae deletion strains, locus YBR229C, strain ROT2, stronger effect = lower value
[8] = S. cerevisiae deletion strains, locus YDL101C, strain DUN1, stronger effect = lower value
[9] = S. cerevisiae deletion strains, locus YDL134C, strain PPH21, stronger effect = lower value
[10] = S. cerevisiae deletion strains, locus YDR150W, strain NUM1, stronger effect = lower value
[11] = S. cerevisiae deletion strains, locus YEL061C, strain CIN8, stronger effect = lower value
[12] = S. cerevisiae deletion strains, locus YGR078C, strain PAC10, stronger effect = lower value
[13] = S. cerevisiae deletion strains, locus YHR030C, strain SLT2, stronger effect = lower value
[14] = S. cerevisiae deletion strains, locus YHR087W, strain rtc3, stronger effect = lower value
[15] = S. cerevisiae deletion strains, locus YJR043C, strain POL32, stronger effect = lower value
[16] = S. cerevisiae deletion strains, locus YKL190W, strain CNB1, stronger effect = lower value
[17] = S. cerevisiae deletion strains, locus YLR039C, strain RIC1, stronger effect = lower value
[18] = S. cerevisiae deletion strains, locus YLR058C, strain SHM2 (second series), stronger effect = lower value
[19] = S. cerevisiae deletion strains, locus YLR085C, strain ARP6, stronger effect = lower value
[20] = S. cerevisiae deletion strains, locus YLR262C, strain YPT6, stronger effect = lower value
[21] = S. cerevisiae deletion strains, locus YML094W, strain GIM5, stronger effect = lower value
[22] = S. cerevisiae deletion strains, locus YMR219W, strain ESC1, stronger effect = lower value
[23] = S. cerevisiae deletion strains, locus YMR263W, strain SAP30, stronger effect = lower value
[24] = S. cerevisiae deletion strains, locus YNL153C, strain GIM3, stronger effect = lower value
[25] = S. cerevisiae deletion strains, locus YNL298W, strain CLA4 (second series), stronger effect = lower value
[26] = S. cerevisiae deletion strains, locus YNR030W, strain Alg12, stronger effect = lower value
[27] = S. cerevisiae deletion strains, locus YPR135W, strain CTF4, stronger effect = lower value
[28] = S. cerevisiae deletion strains, locus YGR229C, strain SMI1, stronger effect = lower value
[29] = S. cerevisiae deletion strains, locus YCL061C, strain MRC1, stronger effect = lower value

Measured: normalized growth

Nc1ccc(CCNc2ncnc3c2ncn3C2OC(CO)C(O)C2O)cc1 (stereo unspecified)
inactive: S. cerevisiae deletion strains, locus YAL040C, strain CLN3, stronger effect = lower value 1.03 | S. cerevisiae deletion strains, locus YCL061C, strain MRC1 (second series), stronger effect = lower value 0.997 | S. cerevisiae deletion strains, locus YDR363W, strain ESC2, stronger effect = lower value 0.988 | S. cerevisiae deletion strains, locus YER002W, strain NOP16, stronger effect = lower value 0.991 | [1] 1 | [2] 1.02 | S. cerevisiae deletion strains, locus YNL175C, strain NOP13, stronger effect = lower value 0.985 | S. cerevisiae deletion strains, locus YNL197C, strain WHI3, stronger effect = lower value 1.01 | S. cerevisiae deletion strains, locus YNL224C, strain SQS1, stronger effect = lower value 0.977 | [3] 0.995 | S. cerevisiae deletion strains, locus YOR083W, strain WHI5 (second series), stronger effect = lower value 0.995 | [4] 0.986 | [5] 0.999

OCc1nccn1Cc1ccc(Cl)cc1
inactive: [6] 1.02 | [7] 1 | [8] 1.03 | [9] 1.02 | [10] 1.05 | [11] 1 | [12] 1 | [14] 0.983 | [15] 1.03 | [1] 0.944 | [16] 0.999 | [17] 0.889 | [18] 0.998 | [19] 1.02 | [20] 0.849 | [21] 0.983 | [22] 1.01 | [23] 1.04 | [24] 1.02 | [25] 0.923 | [3] 1 | [26] 0.947 | [4] 1.08 | [5] 1.02 | [27] 1.03
active: [13] 0.288 | [2] 1.51 [resistant]

COC(=O)c1ccsc1N
inactive: [6] 0.988 | [7] 1 | [8] 1.01 | [10] 1.07 | [11] 0.985 | [12] 1 | [28] 0.981 | [13] 1.09 | [14] 0.995 | [15] 1.02 | [1] 1.01 | [16] 0.99 | [17] 1 | [18] 0.983 | [19] 0.94 | [20] 1.14 | [21] 0.97 | [22] 0.993 | [23] 1.02 | [24] 1 | [25] 0.963 | [3] 0.992 | [26] 0.976 | [4] 0.986 | [5] 0.958 | [27] 1.11

COc1cscc1C(N)=O
inactive: [6] 1.01 | [7] 0.984 | [29] 1.02 | [8] 1 | [10] 1.06 | [11] 0.959 | [12] 1.01 | [28] 0.99 | [13] 1.06 | [14] 1.03 | [15] 1.04 | [1] 1.04 | [17] 1.01 | [18] 0.997 | [19] 0.965 | [20] 0.998 | [21] 0.979 | [22] 0.987 | [23] 1.06 | [2] 0.966 | [24] 1.01 | [25] 0.969 | [3] 0.996 | [26] 1.01 | [4] 1.12 | [5] 0.957 | [27] 1.14

COC(=O)c1cscc1Sc1ccc(Cl)cc1
inactive: [6] 0.948 | [7] 0.953 | [29] 0.978 | [8] 0.961 | [10] 0.983 | [11] 0.931 | [12] 0.956 | [14] 0.944 | S. cerevisiae deletion strains, locus YJL187C, strain SWE1, stronger effect = lower value 0.995 | [15] 0.987 | [1] 0.943 | [18] 0.955 | [21] 0.914 | [22] 0.96 | [23] 0.989 | [24] 0.968 | [25] 0.916 | [4] 0.998 | S. cerevisiae strains, strain wild type, stronger effect = lower value 0.949
active: [9] 0.82 | [13] 0.319 | [17] 0.747 | [19] 0.664 | [20] 0.771 | [3] 0.939 | [26] 0.848 | [5] 0.845 | [27] 0.565
